Screening data deposited in PubChem BioAssay by Pan Lab, Icahn School of Medicine at Mount Sinai.
ROC1-CUL1 inh = inhibitors of human ROC1-CUL1 ubiquitin ligase activity. AID 1347404. actives 0.6% (n = 140,000). P62877+Q13616. in vitro K48 di-Ub FRET, acceptor:donor ratio, 45 min. inhibition, % at 10 µM; in the data active = inhibition above about 25%
Target sequence (P62877 whole entry, looked up): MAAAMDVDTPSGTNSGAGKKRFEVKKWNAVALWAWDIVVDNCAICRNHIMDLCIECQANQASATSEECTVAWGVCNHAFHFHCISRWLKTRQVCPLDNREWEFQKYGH
Target sequence (Q13616 whole entry, looked up): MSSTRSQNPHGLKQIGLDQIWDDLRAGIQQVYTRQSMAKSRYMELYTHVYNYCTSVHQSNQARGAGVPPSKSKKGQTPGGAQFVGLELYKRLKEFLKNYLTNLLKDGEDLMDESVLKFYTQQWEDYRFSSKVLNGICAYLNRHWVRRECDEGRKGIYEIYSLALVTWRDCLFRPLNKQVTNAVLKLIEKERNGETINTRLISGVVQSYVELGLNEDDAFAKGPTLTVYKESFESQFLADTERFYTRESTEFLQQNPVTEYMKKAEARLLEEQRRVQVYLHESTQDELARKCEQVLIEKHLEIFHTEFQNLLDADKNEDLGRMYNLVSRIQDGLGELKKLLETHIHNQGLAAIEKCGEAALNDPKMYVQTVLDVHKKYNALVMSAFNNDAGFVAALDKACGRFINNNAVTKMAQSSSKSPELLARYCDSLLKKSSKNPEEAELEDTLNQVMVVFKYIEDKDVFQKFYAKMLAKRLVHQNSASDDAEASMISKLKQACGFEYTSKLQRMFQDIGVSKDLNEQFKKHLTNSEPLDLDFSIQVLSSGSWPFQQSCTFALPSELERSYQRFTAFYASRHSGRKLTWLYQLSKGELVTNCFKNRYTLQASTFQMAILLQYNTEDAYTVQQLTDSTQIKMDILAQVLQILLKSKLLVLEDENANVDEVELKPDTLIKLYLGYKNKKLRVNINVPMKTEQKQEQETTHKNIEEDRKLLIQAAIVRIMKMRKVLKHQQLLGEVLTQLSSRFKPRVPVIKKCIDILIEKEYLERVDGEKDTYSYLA
The depositor's hits bear a star. The sample as a whole holds a higher share of hits than the screen did.

SMILES	ROC1-CUL1 inh
Cc1sc2nc(-c3ccc(-c4ccc(C(=O)O)cc4)o3)[nH]c(=O)c2c1C	-2.1
Cc1ccc(N2NC(=O)/C(=C\c3ccc(N(C)C)c(Br)c3)C2=O)cc1Cl	2.0
O=C(Nc1ccc2nc(SCC(=O)N3CCOCC3)sc2c1)c1cccc(Br)c1	26.9*
Cc1ccccc1/C=C/C(=O)C1C=C(Br)C=C(Br)C(=O)C1=O (configuration not stated)	53.7*
CCOc1cccc(CNc2ccc(O)cc2)c1OCc1ccc(Cl)cc1Cl	53.4*
CCOC(=O)C1(Cc2ccc(F)cc2)CCCN(C(=O)C(=O)c2ccco2)C1 (configuration not stated)	1.8
CCOC(=O)C1C(CN2CCN(C)CC2)=NC(=O)NC1c1ccc(F)cc1 (configuration not stated)	3.4
COc1cc(C(c2c(C)[nH]n(-c3ccccc3)c2=O)c2c(C)[nH]n(-c3ccccc3)c2=O)ccc1C	-17.4
CC(C)(C)c1[nH]nc2c1C(c1ccc(F)cc1F)C(C#N)C(=N)O2 (configuration not stated)	-9.2
CCOC(=O)NS(=O)(=O)c1cnccc1Nc1cccc(C(F)(F)F)c1	3.7
CN(C)c1ccc(C2C3C(=O)CCCC3=NC3=NC(=O)NC(=O)C32)cc1 (configuration not stated)	-4.0
CC1CC(=O)NN=C1c1ccc(N2CCN(C(=O)CCc3ccccc3)CC2)cc1 (configuration not stated)	0.1
CC(C)(C)c1ccc(C2CC(=O)c3cnc(NCc4ccccc4)nc3C2)cc1 (configuration not stated)	2.3
NS(=O)(=O)Cc1ccccc1Cl	-2.7
Cc1cc(Cl)ccc1OCCCCCN1CCNCC1	-4.0
CCCN1C(=O)/C(=C\c2ccco2)C(=O)N(c2ccccc2)C1=S	-5.0
O=C(Nc1ccc2nc(SCC(=O)N3CCOCC3)sc2c1)c1cccc(F)c1	4.5
O=C(/C=C/c1cccnc1)c1ccc2c(c1)OCCO2	71.3*
Cc1ccc(N2C(=O)NC(=O)C(C=Nc3ccc(O)c(C(=O)O)c3)C2=O)cc1 (configuration not stated)	5.4
Cc1ccc(Cl)c(Oc2cc(=O)oc3ccccc23)c1	4.2
CCOc1ccc(/C=C2\C(=O)NC(=S)N(c3cccc(C)c3C)C2=O)cc1	-1.4
c1cc2c(s1)COCc1sccc1-2	45.3*
Clc1ccc2c(NCCN3CCN(CCCCCCCN4CCN(CCNc5ccnc6cc(Cl)ccc56)CC4)CC3)ccnc2c1	26.8*
COc1cc(NC(=O)/C=C\c2ccc(C)o2)c(OC)cc1Cl	4.3
COc1ccccc1N1CCN(S(=O)(=O)Cc2cccc(Cl)c2)CC1	-1.1
SMILES	ROC1-CUL1 inh
O=C(Nc1ccc2oc(-c3cccnc3)nc2c1)c1ccc(-c2ccccc2)o1	3.9
CCOc1cc(CNc2ccc(Oc3ccccc3)cc2)cc(Cl)c1OCc1ccccc1Cl	-9.1
O=C(Nc1cccnc1)c1ccc(S(=O)(=O)N2CCCC2)cc1	-1.7
CC(Sc1nnc(CNc2ccc(Br)cc2)n1C)C(=O)N/N=C/c1cc(Cl)cc([N+](=O)[O-])c1O (configuration not stated)	-5.1
N#Cc1c(N2C(=N)C(C#N)C(c3ccc(Br)cc3)C3=C2CCCC3=O)sc2c1CCCC2 (configuration not stated)	4.1
Cc1ccccc1Cn1nnc2c1C(=O)c1ccccc1C2=O	11.5
CCN(C(=O)N=C1CN(CC(C)C)C(=O)c2ccccc21)c1cc(C)ccc1C	7.3
Cc1cccc(OCC(=O)NCC(=O)N/N=C/c2sccc2C)c1	-4.5
CCSc1nnc(NC(=O)C(C)C)s1	-0.1
CN1C(=O)C(=C/C=C/c2ccco2)C(=O)N(C)C1=S	44.8*
Cc1ccc(/C=C/C(=O)Nc2ccc(C)c(Cl)c2)o1	65.7*
O=C(CCc1ccccc1)Nc1cccc2ccccc12	8.4
O=C(NCc1cccnc1Oc1ccc(F)cc1F)c1cscn1	-3.7
CC(=O)NC1=NC(=O)/C(=C/c2ccc(OCc3cccc(I)c3)cc2)S1	-3.1
S=c1oc2ccc(Cl)cc2n1CN1CCCCC1	-0.1
COc1cc(/C=C2\C(=O)NN(c3ccccc3)C2=O)cc(Br)c1OCCCOc1cccc(C)c1	45.1*
C=CCSc1ncnc2c1sc1nnc(-c3ccccc3)c(-c3ccccc3)c12	2.3
